For 20 molecules, ΔTm results are on record in ChEMBL document CHEMBL5308504, “Tm Shift (DSF) assay results for EUbOPEN Chemogenomics Library” (2023).

Details in all cases: Compound concentration 20.0 uM, Protein concentration 2.0 uM, Result type QC Liability
Experiment [1] concerns the target Tyrosine-protein kinase ABL1 (Homo sapiens) (UniProt P00519).
The target in experiment [2] is Cyclin-dependent kinase 2 (Homo sapiens) (UniProt P24941).
Experiment [3] addresses Casein kinase I isoform delta (Homo sapiens) (UniProt P48730).
For experiment [4], the target named is Glycogen synthase kinase-3 beta (Homo sapiens) (UniProt P49841).
Experiment [5] addresses Mitogen-activated protein kinase 1 (Homo sapiens) (UniProt P28482).
Experiment [6] deals with T1, Aurora kinase A (Homo sapiens) (UniProt O14965).
T1 sequence (whole entry): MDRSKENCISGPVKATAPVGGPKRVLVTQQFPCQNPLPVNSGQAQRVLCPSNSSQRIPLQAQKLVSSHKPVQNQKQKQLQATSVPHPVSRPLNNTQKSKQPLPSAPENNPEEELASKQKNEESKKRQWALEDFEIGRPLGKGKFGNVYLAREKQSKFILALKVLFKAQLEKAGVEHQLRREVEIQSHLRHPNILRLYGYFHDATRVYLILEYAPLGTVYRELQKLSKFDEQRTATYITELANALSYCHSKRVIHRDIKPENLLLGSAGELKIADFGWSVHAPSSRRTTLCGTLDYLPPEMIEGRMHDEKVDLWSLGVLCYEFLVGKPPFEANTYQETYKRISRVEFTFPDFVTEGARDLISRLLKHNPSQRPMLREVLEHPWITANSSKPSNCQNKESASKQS

Glycogen synthase kinase-3 beta (Homo sapiens), sequence (P49841 whole entry, looked up): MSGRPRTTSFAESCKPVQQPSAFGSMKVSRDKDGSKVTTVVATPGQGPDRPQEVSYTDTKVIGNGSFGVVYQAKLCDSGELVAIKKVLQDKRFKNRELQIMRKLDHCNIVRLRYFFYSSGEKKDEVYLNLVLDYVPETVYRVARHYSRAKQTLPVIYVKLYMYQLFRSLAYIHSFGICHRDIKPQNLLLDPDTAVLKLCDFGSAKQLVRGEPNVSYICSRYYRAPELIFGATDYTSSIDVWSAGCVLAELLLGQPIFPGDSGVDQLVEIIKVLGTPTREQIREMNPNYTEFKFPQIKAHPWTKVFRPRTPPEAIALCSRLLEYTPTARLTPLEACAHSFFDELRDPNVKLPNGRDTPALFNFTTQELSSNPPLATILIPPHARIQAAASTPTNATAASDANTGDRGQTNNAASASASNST
Tyrosine-protein kinase ABL1 (Homo sapiens), sequence (P00519 whole entry): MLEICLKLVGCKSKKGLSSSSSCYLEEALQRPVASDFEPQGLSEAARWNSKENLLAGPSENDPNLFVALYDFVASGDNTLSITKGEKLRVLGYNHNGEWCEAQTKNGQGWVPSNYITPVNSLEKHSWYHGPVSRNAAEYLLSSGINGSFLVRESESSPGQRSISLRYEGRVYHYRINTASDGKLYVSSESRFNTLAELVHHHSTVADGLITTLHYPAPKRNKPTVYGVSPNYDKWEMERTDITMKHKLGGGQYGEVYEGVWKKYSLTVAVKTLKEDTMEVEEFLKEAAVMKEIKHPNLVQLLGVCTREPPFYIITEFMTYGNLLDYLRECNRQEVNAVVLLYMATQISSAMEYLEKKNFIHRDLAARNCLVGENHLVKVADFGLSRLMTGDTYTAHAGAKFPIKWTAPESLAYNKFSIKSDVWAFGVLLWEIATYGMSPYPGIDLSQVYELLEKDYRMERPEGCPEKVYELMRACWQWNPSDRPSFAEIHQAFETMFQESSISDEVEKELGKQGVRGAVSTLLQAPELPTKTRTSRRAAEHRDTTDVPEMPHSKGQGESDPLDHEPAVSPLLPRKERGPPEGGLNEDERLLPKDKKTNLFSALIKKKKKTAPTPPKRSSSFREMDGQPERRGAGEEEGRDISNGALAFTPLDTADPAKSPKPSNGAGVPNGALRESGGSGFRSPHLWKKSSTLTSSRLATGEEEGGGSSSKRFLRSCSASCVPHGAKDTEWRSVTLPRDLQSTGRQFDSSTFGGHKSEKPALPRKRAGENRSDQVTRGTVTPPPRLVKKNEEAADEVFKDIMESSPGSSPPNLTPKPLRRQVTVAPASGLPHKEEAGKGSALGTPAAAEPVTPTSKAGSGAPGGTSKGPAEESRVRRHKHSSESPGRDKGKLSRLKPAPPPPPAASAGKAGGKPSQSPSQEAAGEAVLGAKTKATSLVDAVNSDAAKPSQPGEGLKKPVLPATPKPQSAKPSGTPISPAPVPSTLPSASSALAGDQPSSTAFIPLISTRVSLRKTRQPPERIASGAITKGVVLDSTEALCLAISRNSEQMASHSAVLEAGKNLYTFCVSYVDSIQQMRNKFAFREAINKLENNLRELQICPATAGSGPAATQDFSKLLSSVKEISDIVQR
Mitogen-activated protein kinase 1 (Homo sapiens), sequence (P28482 whole entry): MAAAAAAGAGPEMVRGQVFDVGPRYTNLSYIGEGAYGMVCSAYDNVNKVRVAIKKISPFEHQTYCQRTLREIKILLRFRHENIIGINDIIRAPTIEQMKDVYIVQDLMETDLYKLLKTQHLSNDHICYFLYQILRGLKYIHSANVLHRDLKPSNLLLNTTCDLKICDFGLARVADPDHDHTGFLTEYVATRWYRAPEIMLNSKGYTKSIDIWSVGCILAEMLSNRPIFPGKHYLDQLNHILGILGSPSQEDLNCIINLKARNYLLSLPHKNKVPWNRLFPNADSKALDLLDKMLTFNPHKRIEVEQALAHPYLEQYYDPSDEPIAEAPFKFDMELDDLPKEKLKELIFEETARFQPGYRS
Casein kinase I isoform delta (Homo sapiens), sequence (P48730 whole entry, looked up, canonical isoform): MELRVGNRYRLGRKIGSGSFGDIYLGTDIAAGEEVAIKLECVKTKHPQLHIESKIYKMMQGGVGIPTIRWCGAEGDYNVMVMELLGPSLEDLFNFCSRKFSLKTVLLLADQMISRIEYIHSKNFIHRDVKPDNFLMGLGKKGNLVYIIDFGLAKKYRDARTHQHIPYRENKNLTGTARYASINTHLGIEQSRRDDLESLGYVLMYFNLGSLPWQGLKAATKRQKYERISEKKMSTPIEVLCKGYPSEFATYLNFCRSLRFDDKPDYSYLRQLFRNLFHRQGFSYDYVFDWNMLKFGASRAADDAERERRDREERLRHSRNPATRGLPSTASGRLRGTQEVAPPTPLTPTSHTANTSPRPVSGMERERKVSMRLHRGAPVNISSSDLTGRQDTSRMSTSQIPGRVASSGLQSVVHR

For the molecule `CCOC(=O)c1ccc(CN(Cc2ccc(-c3cccc(S(C)(=O)=O)c3)cc2)S(=O)(=O)c2c(C)cc(C)cc2C)o1`, the ΔTm in experiment [1] is -2.07 °C; in experiment [2], -2 °C; in experiment [3], -1.52 °C; in experiment [4], -0.28 °C; in experiment [5], -3 °C; in experiment [6] it was -3.1 °C.
Consider `Cn1cc(NC(=O)c2ccc3nc4n(c3c2)CCCNC4=O)nc1C(=O)NC1CCCC1`, for which the thermal shift (ΔTm) in experiment [1] is 1.61 °C; in experiment [2], 0.41 °C; in experiment [3], 0.38 °C; in experiment [4] it was -0.59 °C; in experiment [5], 0.46 °C; in experiment [6], 0.5 °C.
`CCOC(=O)/N=C(\N)c1ccc(OCc2cccc(COc3ccc(C(C)(C)c4ccc(OC(=O)OCC)cc4)cc3)c2)cc1`: the ΔTm in experiment [1] was 0.03 °C; in experiment [2], -3.47 °C; in experiment [3], -11.2 °C; in experiment [4] it was -4.21 °C; in experiment [5], -11.6 °C; in experiment [6], -7.28 °C.
With `CCCCC[C@@](C)(O)/C=C/[C@H]1C(=O)CC(O)C1C/C=C\CCCC(=O)O` (stereo not given in full), the ΔTm in experiment [1] was -0.65 °C; in experiment [2] it was 0.16 °C; in experiment [3] it was -0.52 °C; in experiment [4], 0.15 °C; in experiment [5], -0.04 °C; in experiment [6], -0.74 °C.
`Cc1ccc2c(NS(=O)(=O)c3ccccc3Cl)cccc2c1Oc1ncccc1-c1ccnc(N[C@H]2CCCNC2)n1`: the thermal shift (ΔTm) was 1.79 °C in experiment [1]; 0.86 °C in experiment [2]; 0.45 °C in experiment [3]; -0.76 °C in experiment [4]; -1.3 °C in experiment [5]; 1.28 °C in experiment [6].
For `Cc1cc(=O)n(C)c2cc(N3C(=O)CC[C@H](NS(=O)(=O)CC(C)C)[C@H]3c3ccc(Cl)cc3)ccc12`, the ΔTm is 0.08 °C in experiment [1]; 0.6 °C in experiment [2]; -0.11 °C in experiment [3]; -0.55 °C in experiment [4]; 0.38 °C in experiment [5]; 0.15 °C in experiment [6].
On to `CCc1nc(C2CCC2)n2nc(-c3ccccc3)[nH]c(=O)c12`, for which the ΔTm stood at 0.18 °C in experiment [1]; 1.98 °C in experiment [2]; 0.4 °C in experiment [3]; 1.45 °C in experiment [4]; 0.11 °C in experiment [5]; 1.13 °C in experiment [6].
For `CC(C)N(CCCCOCC(=O)O)c1cnc(-c2ccccc2)c(-c2ccccc2)n1`, the ΔTm was 0.75 °C in experiment [1]; -0.83 °C in experiment [2]; 0.48 °C in experiment [3]; 0.74 °C in experiment [4]; -0.32 °C in experiment [5]; -1.44 °C in experiment [6].
On to `CCCCc1oc2ccccc2c1C(=O)c1cc(I)c(OCCN(CC)CC)c(I)c1`, for which the ΔTm in experiment [1] is 0.12 °C; in experiment [2] it was 0.14 °C; in experiment [3] it was 0.32 °C; in experiment [4], -0.84 °C; in experiment [5], 0.02 °C; in experiment [6], -1.66 °C.
With `CCOc1ccc(S(=O)(=O)Nc2ccc(Cl)cc2C#Cc2cnc(C(=O)O)cc2OC)c2ncccc12`, the ΔTm was -0.94 °C in experiment [1]; -1.65 °C in experiment [2]; -1.46 °C in experiment [3]; -1.14 °C in experiment [4]; -0.06 °C in experiment [5]; -2.25 °C in experiment [6].
For `CCCCc1c(-c2ccccc2)nc(N)nc1-c1ccc(OCc2ccccc2)c(F)c1F`, the ΔTm in experiment [1] was -0.08 °C; in experiment [2], -0.31 °C; in experiment [3], -3.97 °C; in experiment [4], -3.51 °C; in experiment [5] it was 0 °C; in experiment [6], -1.37 °C.
Turning to `CNC(=O)c1cccc(-c2ccc3c(N4CCOC[C@@H]4C)nc(N4CCOC[C@@H]4C)nc3n2)c1`, the ΔTm in experiment [1] stood at 0.83 °C; in experiment [2], 0.33 °C; in experiment [3], 0.36 °C; in experiment [4] it was 0.51 °C; in experiment [5], 0 °C; in experiment [6], 0.91 °C.
Consider `Cc1ncsc1-c1ccc(CNC(=O)[C@@H]2C[C@@H](O)CN2C(=O)[C@@H](NC(=O)C2(F)CC2)C(C)(C)C)c(OCCOc2ccc(CN3CCN(c4cc(-c5ccccc5O)nnc4N)CC3)cc2)c1`, for which the thermal shift (ΔTm) is 0.25 °C in experiment [1]; 4.72 °C in experiment [2]; 2.6 °C in experiment [3]; 9.47 °C in experiment [4]; -1.54 °C in experiment [5]; 3.64 °C in experiment [6].
For `CN[C@@H](C)C(=O)N[C@H](C(=O)N1CCC[C@H]1c1nc(C(=O)c2ccc(F)cc2)cs1)C1CCCCC1`, the ΔTm in experiment [1] was 0.09 °C; in experiment [2], 0.27 °C; in experiment [3] it was 0.62 °C; in experiment [4] it was -1.01 °C; in experiment [5] it was 0.23 °C; in experiment [6], -1.15 °C.
For `C[C@@]1(Cc2ccc(C#N)cc2)C(=O)N(c2cc(Cl)cc(Cl)c2)c2ncc(C(=O)NC3(c4nc(C5CCC5)no4)CC3)n21`, the ΔTm is 0.13 °C in experiment [1]; -0.03 °C in experiment [2]; 3.08 °C in experiment [3]; 10.7 °C in experiment [4]; 3.07 °C in experiment [5]; 11.8 °C in experiment [6].
Take `COc1cccc(CNc2ccc(S(=O)(=O)Nc3nc4ccccc4s3)cc2)c1O`: the shift in melting temperature (ΔTm) in experiment [1] was 0.16 °C; in experiment [2] it was 0.93 °C; in experiment [3], 0.86 °C; in experiment [4], 0.88 °C; in experiment [5], -0.57 °C; in experiment [6], 1.13 °C.
As for `COc1ccc(CSc2nnc(-c3ccc4ncsc4c3)o2)cc1C(F)(F)F`, the ΔTm in experiment [1] was -6.63 °C; in experiment [2] it was 0.54 °C; in experiment [3], -10.2 °C; in experiment [4], -9.01 °C; in experiment [5], -8.68 °C; in experiment [6], 1.22 °C.
As for `CNS(=O)(=O)c1ccc(N(C)C)c(Nc2ncnc3cc(OC)c(OC)cc23)c1`, the shift in melting temperature (ΔTm) in experiment [1] was 3.42 °C; in experiment [2], -0.02 °C; in experiment [3] it was 0.23 °C; in experiment [4] it was -0.61 °C; in experiment [5] it was 0.24 °C; in experiment [6] it was -1.08 °C.
For the molecule `Clc1cccc(Nc2nccc(NCCCN3CCOCC3)n2)c1`, the thermal shift (ΔTm) in experiment [1] is 1.3 °C; in experiment [2], 1.43 °C; in experiment [3], 0.64 °C; in experiment [4], 5.39 °C; in experiment [5] it was 0.32 °C; in experiment [6] it was 2.47 °C.
For `CCN1CCN(Cc2ccc(C(=O)Nc3ccc(C)c(Oc4ccc5c(c4)CC(=O)N5)c3)cc2C(F)(F)F)CC1`, the ΔTm is 12.9 °C in experiment [1]; 0.01 °C in experiment [2]; 0.95 °C in experiment [3]; 0.8 °C in experiment [4]; 0.26 °C in experiment [5]; -1.25 °C in experiment [6].
